Reference: PubChem BioAssay AID1159580 (chemical genetic matrix, 2015)
Among all 5,500 compounds or so, about 2,000 (36%) were called active. Roughly 18% stayed inconclusive and do not appear here. No stated cut-off is given here; in the data, active means normalized growth mostly below about 0.91 (no sharp cut-off); inconclusive means no clear call, values can overlap the other calls; inactive means mostly above about 0.92. This is one part of the list.

Test: chemical genetic growth profiling, strain panel (AID 1159580);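 further: tested at 20 µM; growth read once vehicle control cultures reached saturation at 30 °C; 1 = growth at the plate median or of vehicle wells; lower values mean less growth of the strain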
Settings: growth OD

Measured: normalized growth

CCc1ccc(CCOc2ccc(CC3SC(=O)NC3=O)cc2)nc1 (configuration not stated)
inactive: S. cerevisiae deletion strains, locus YJR075W, strain HOC1, active compounds read low 0.997 | S. cerevisiae deletion strains, locus YKL009W, strain mrt4, active compounds read low 1.01 | S. cerevisiae deletion strains, locus YKL068W, active compounds read low 0.991 | S. cerevisiae deletion strains, locus YKL085W, strain MDH1 (second series), active compounds read low 0.991 | S. cerevisiae deletion strains, locus YKL085W, strain MDH1, active compounds read low 0.991 | S. cerevisiae deletion strains, locus YKL160W, strain elf1, active compounds read low 1.02 | S. cerevisiae deletion strains, locus YKL190W, strain CNB1, active compounds read low 1.02 | S. cerevisiae deletion strains, locus YKR001C, strain vps1, active compounds read low 0.977 | S. cerevisiae deletion strains, locus YKR026C, strain gcn3, active compounds read low 1.01 | S. cerevisiae deletion strains, locus YKR091W, strain srl3, active compounds read low 0.999 | S. cerevisiae deletion strains, locus YLL001W, strain dnm1, active compounds read low 1 | S. cerevisiae deletion strains, locus YLL026W, active compounds read low 1.02 | S. cerevisiae deletion strains, locus YLL041C, strain sdh2, active compounds read low 1.01 | S. cerevisiae deletion strains, locus YLR027C, strain aat2, active compounds read low 1.01 | S. cerevisiae deletion strains, locus YLR039C, strain RIC1, active compounds read low 0.914 | S. cerevisiae deletion strains, locus YLR058C, strain SHM2, active compounds read low 1.01 | S. cerevisiae deletion strains, locus YLR102C, strain apc9, active compounds read low 0.988 | S. cerevisiae deletion strains, locus YLR113W, strain HOG1, active compounds read low 1.01 | S. cerevisiae deletion strains, locus YLR221C, strain rsa3, active compounds read low 1.01 | S. cerevisiae deletion strains, locus YLR258W, strain gsy2, active compounds read low 1.02 | S. cerevisiae deletion strains, locus YLR262C, strain YPT6 (second series), active compounds read low 0.99 | S. cerevisiae deletion strains, locus YLR262C, strain YPT6, active compounds read low 0.88 | S. cerevisiae deletion strains, locus YLR268W, strain sec22, active compounds read low 0.993 | S. cerevisiae deletion strains, locus YLR320W, strain mms22, active compounds read low 1.01 | S. cerevisiae deletion strains, locus YLR330W, strain CHS5, active compounds read low 1.01 | S. cerevisiae deletion strains, locus YLR342W, strain FKS1 (second series), active compounds read low 0.985 | S. cerevisiae deletion strains, locus YLR342W, strain FKS1, active compounds read low 1.02 | S. cerevisiae deletion strains, locus YLR357W, strain rsc2, active compounds read low 1.03 | S. cerevisiae deletion strains, locus YLR370C, strain arc18, active compounds read low 1.01 | S. cerevisiae deletion strains, locus YLR371W, strain rom2, active compounds read low 0.989 | S. cerevisiae deletion strains, locus YLR384C, strain iki3, active compounds read low 1.01 | S. cerevisiae deletion strains, locus YLR418C, strain cdc73, active compounds read low 0.969 | S. cerevisiae deletion strains, locus YML016C, strain PPZ1, active compounds read low 0.997 | S. cerevisiae deletion strains, locus YML032C, strain rad52, active compounds read low 0.998 | S. cerevisiae deletion strains, locus YML120C, strain ndi1, active compounds read low 1.02 | S. cerevisiae deletion strains, locus YML124C, strain tub3, active compounds read low 0.992 | S. cerevisiae deletion strains, locus YMR058W, strain fet3, active compounds read low 1.01 | S. cerevisiae deletion strains, locus YMR078C, strain ctf18, active compounds read low 0.985 | S. cerevisiae deletion strains, locus YMR125W, strain sto1, active compounds read low 1.02 | S. cerevisiae deletion strains, locus YMR129W, active compounds read low 1 | S. cerevisiae deletion strains, locus YMR205C, strain PFK2, active compounds read low 0.997 | S. cerevisiae deletion strains, locus YMR223W, strain ubp8, active compounds read low 0.995 | S. cerevisiae deletion strains, locus YMR231W, strain pep5, active compounds read low 0.995 | S. cerevisiae deletion strains, locus YMR263W, strain SAP30, active compounds read low 1.04 | S. cerevisiae deletion strains, locus YMR307W, strain GAS1, active compounds read low 0.938 | S. cerevisiae deletion strains, locus YNL067W, strain RPL9B, active compounds read low 1.06 | S. cerevisiae deletion strains, locus YNL071W, strain lat1, active compounds read low 1.01 | S. cerevisiae deletion strains, locus YNL128W, strain TEP1, active compounds read low 1.04 | S. cerevisiae deletion strains, locus YNL153C, strain GIM3, active compounds read low 1 | S. cerevisiae deletion strains, locus YNL183C, strain NPR1, active compounds read low 0.963 | S. cerevisiae deletion strains, locus YNL209W, strain ssb2, active compounds read low 0.997 | S. cerevisiae deletion strains, locus YNL233W, strain BNI4, active compounds read low 1.01 | S. cerevisiae deletion strains, locus YNL248C, strain rpa49, active compounds read low 1.02 | S. cerevisiae deletion strains, locus YNL250W, strain rad50, active compounds read low 0.995 | S. cerevisiae deletion strains, locus YNL271C, strain bni1, active compounds read low 1 | S. cerevisiae deletion strains, locus YNL298W, strain CLA4, active compounds read low 0.997 | S. cerevisiae deletion strains, locus YNL307C, strain MCK1, active compounds read low 0.994 | S. cerevisiae deletion strains, locus YNL322C, strain KRE1 (second series), active compounds read low 1.02 | S. cerevisiae deletion strains, locus YNL322C, strain KRE1, active compounds read low 0.994 | S. cerevisiae deletion strains, locus YNR049C, strain mso1, active compounds read low 1.01 | S. cerevisiae deletion strains, locus YNR052C, strain pop2, active compounds read low 1.01 | S. cerevisiae deletion strains, locus YOL006C, strain TOP1, active compounds read low 1 | S. cerevisiae deletion strains, locus YOL012C, strain htz1 1.21 | S. cerevisiae deletion strains, locus YOL147C, strain pex11, active compounds read low 0.996 | S. cerevisiae deletion strains, locus YOR001W, strain rrp6, active compounds read low 1.01 | S. cerevisiae deletion strains, locus YOR061W, strain CKA2, active compounds read low 0.999 | S. cerevisiae deletion strains, locus YOR069W, strain VPS5, active compounds read low 1 | S. cerevisiae deletion strains, locus YOR070C, strain gyp1, active compounds read low 1.01 | S. cerevisiae deletion strains, locus YOR080W, strain dia2, active compounds read low 1.01 | S. cerevisiae deletion strains, locus YOR083W, strain WHI5, active compounds read low 1 | S. cerevisiae deletion strains, locus YOR106W, strain vam3, active compounds read low 1.02 | S. cerevisiae deletion strains, locus YOR136W, strain idh2, active compounds read low 1 | S. cerevisiae deletion strains, locus YOR144C, strain elg1, active compounds read low 0.993 | S. cerevisiae deletion strains, locus YOR184W, strain ser1, active compounds read low 0.971 | S. cerevisiae deletion strains, locus YOR231W, strain MKK1, active compounds read low 0.98 | S. cerevisiae deletion strains, locus YOR265W, strain rbl2, active compounds read low 1.01 | S. cerevisiae deletion strains, locus YOR270C, strain vph1, active compounds read low 1.04 | S. cerevisiae deletion strains, locus YOR290C, strain snf2, active compounds read low 1 | S. cerevisiae deletion strains, locus YOR316C, strain cot1, active compounds read low 0.997 | S. cerevisiae deletion strains, locus YPL051W, strain arl3, active compounds read low 1.01 | S. cerevisiae deletion strains, locus YPL055C, strain LGE1, active compounds read low 1.02 | S. cerevisiae deletion strains, locus YPL078C, strain atp4, active compounds read low 1.01 | S. cerevisiae deletion strains, locus YPL106C, strain sse1, active compounds read low 1.02 | S. cerevisiae deletion strains, locus YPL240C, strain hsp82, active compounds read low 1.02 | S. cerevisiae deletion strains, locus YPL241C, strain CIN2, active compounds read low 1 | S. cerevisiae deletion strains, locus YPL256C, strain CLN2, active compounds read low 0.936 | S. cerevisiae deletion strains, locus YPR119W, strain clb2, active compounds read low 0.989 | S. cerevisiae deletion strains, locus YPR141C, strain kar3, active compounds read low 0.994 | S. cerevisiae deletion strains, locus YPR163C, strain tif3, active compounds read low 0.999 | S. cerevisiae deletion strains, locus YPR167C, strain met16, active compounds read low 0.996 | S. cerevisiae deletion strains, strain wtn01, active compounds read low 0.99 | S. cerevisiae strains, strain wild type, active compounds read low 1.01
